CHT block – inhibitors of human choline transporter CHT. High affinity choline transporter 1 (Homo sapiens), Q9GZV3. CHT-expressing cells, membrane potential dye, choline response; hits give low values. B-score at 10 µM. 0.86% of 310,000 active;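 active means B-score over 3 SD under the library average, and starting fluorescence ratio not unusually high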;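 further: choline stimulus applied at its EC90 after an EC20 pre-addition; B-score computed on integrated fluorescence ratio after choline addition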
CHT PAM – CHT positive allosteric modulators, primary screen, cell-based, membrane potential dye, choline EC20; AID 488977, 2010; CHT-expressing cells; hits give high values; LV-AA mutant CHT in HEK293 cells; High affinity choline transporter 1 (Homo sapiens), Q9GZV3; 0.49% of 310,000 active; B-score at 10 µM;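 active means initial fluorescence not abnormally high and integrated response B-score, plate-corrected, over 3 SD above library mean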
AI-2 QS modul – Vibrio harveyi AI-2 quorum sensing modulators, primary screen, JMH597 strain, luminescence/OD600 ratio | 0.4% of 300,000 active | Vibrio harveyi JMH597 AI-2 luminescence/OD600 ratio, 9 h; hits give low values; strain lacks LuxN and CqsS sensors; 0 = neutral-control median | activity change, % at 7.5 µM | AID 2094, 2009; in the data active means activity change below about -75%, passing the limit was not always enough;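 further: luminescence divided by OD600 gain over 9 h not by final OD600 alone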
PREPL inh – PREPL enzyme inhibitors, primary screen, biochemical, fluorescence polarization; Prolyl endopeptidase-like (Homo sapiens), Q4J6C6; recombinant PREPL, fluorescence polarization activity-based probe; inhibition, % at 5.96 µM; 0.68% of 320,000 active; AID 2751, 2010; in the data active means inhibition above about 43%
Target sequence (Q4J6C6 whole entry, looked up): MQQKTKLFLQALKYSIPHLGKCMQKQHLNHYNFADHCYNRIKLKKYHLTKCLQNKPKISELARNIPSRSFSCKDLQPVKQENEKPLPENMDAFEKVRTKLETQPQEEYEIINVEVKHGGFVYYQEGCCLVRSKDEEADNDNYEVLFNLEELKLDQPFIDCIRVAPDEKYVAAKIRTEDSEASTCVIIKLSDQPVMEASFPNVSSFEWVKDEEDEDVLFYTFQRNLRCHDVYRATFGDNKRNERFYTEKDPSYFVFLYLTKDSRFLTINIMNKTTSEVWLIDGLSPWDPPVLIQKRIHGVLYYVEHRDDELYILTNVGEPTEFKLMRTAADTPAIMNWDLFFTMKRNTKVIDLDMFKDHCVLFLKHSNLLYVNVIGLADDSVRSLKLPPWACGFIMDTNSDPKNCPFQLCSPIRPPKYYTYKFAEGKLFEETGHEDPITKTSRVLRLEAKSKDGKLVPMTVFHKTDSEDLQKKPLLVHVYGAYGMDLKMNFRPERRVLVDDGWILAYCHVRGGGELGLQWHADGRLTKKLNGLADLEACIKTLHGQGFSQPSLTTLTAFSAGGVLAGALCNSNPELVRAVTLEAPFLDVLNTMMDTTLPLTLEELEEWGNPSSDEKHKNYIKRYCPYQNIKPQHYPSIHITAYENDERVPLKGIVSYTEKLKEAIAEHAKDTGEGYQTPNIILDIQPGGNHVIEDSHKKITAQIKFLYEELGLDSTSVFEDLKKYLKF
ALR H2O2 inh – inhibitors of human ALR sulfhydryl oxidase, primary screen, biochemical, H2O2 detection, HRP-luminol luminescence, single point. inhibition, % (concentration not given with the values). AID 485317, 2010. FAD-linked sulfhydryl oxidase ALR (Homo sapiens), P55789. purified ALR, DTT oxidation. 3.8% of 290,000 active;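 active means mean replicate inhibition above about 79%, with every replicate also reaching it, limit read from the data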
Numbers stand for hits; - = inactive; . = not tested or not shown. Most compounds without a hit are left out; they make up all but 5% or so of the library.

SMILES | CHT block | CHT PAM | AI-2 QS modul | PREPL inh | ALR H2O2 inh
Cc1ccc(NCc2n[nH]c(=S)n2-c2ccccc2)c(C)c1 | - | - | - | - | 98.4
CCn1c(CNC(=O)c2cccs2)nnc1SCC(=O)Nc1ccc(Cl)cc1 | - | - | - | - | 97
Cc1cc(C)nc(SCC(=O)c2cc3ccccc3oc2=O)n1 | - | - | - | - | 93
C/C(=N/NC(=O)CN1CCN(S(=O)(=O)c2ccc(Br)cc2)CC1)c1cccnc1 | - | - | - | - | -
CC(C)(C)C1CCC(C(=O)OCC(=O)Nc2ccc3[nH]c(=O)[nH]c3c2)CC1 (stereo not given) | - | - | - | - | -
CCOC(=O)C(=O)NNc1ccc(C)cc1 | - | - | - | - | 100
Cc1cc(C)c2c(=O)[nH]c(SCC(=O)Nc3ccc(N(C)C)cc3)nc2n1 | - | - | - | - | 99
Nc1ccc2nc(SCC(=O)N3CCOCC3)sc2c1 | - | - | - | - | 99
CCN(CC)c1ccc(NC(=O)c2c(C)noc2C)cc1 | - | - | - | - | 98
O=C(CSc1nc(=O)n(CCCN2CCOCC2)c2c1CCC2)Nc1cccc(F)c1 | - | - | - | - | 97.2
CCCCn1c(=N)n(CC(O)c2ccccc2)c2ccccc21 (stereo not given) | - | - | - | - | -
CCN(CC)c1ccc(N=Cc2ccccc2[N+](=O)[O-])cc1 | - | - | - | - | 86.5
Cc1ccc(CSc2nnc(NC(=O)Cn3cnc4ccccc4c3=O)s2)cc1 | - | - | - | - | -
Cc1nc(C)c(C(=O)N/N=C/c2cc(Br)ccc2O)s1 | - | - | - | - | -
CCC(C)Sc1cc(-c2nc3ccc(Cl)cn3c2NC2CCCCC2)ccc1OC (stereo not given) | . | . | . | - | .
CCOC(=O)CSC1=NC(=O)/C(=C\c2ccc(Cl)cc2)S1 | - | - | - | - | 98.6
CCC[C@@H](CN1CCC[C@H]1CN1C(N)=NC[C@@H]1Cc1ccccc1)N1C[C@@H](Cc2ccccc2)N(CCCC2CCCC2)C1=N | . | . | . | - | -
O=[N+]([O-])c1ccc(NS(=O)(=O)N2CCOCC2)cc1 | . | . | . | - | -
CC(Oc1ccc2c(-c3ccccc3)cc(=O)oc2c1)C(=O)O (stereo not given) | - | - | - | - | -
CCN(CCCNC(=O)C1CCC(=O)N1Cc1ccccc1Cl)c1cccc(C)c1 (stereo not given) | - | - | - | - | 99
CCOC(=O)N1CCN(c2ncnc3c2[nH]c2ccc(F)cc23)CC1 | - | - | - | - | -
COc1ccc(C(=O)O)cc1S(=O)(=O)N1CCN(Cc2ccc3c(c2)OCO3)CC1 | . | . | . | - | -
Cc1nc2ccccc2c(=O)n1CCN1CCOCC1 | - | - | - | - | -
CCN1CCN(c2c(Cl)cccc2NC(=O)c2ccc3nsnc3c2)CC1 | - | - | - | - | .
O=C(CSCc1nc2ccccc2[nH]1)Nc1ccc2ccccc2c1 | - | - | - | - | 99
SMILES | CHT block | CHT PAM | AI-2 QS modul | PREPL inh | ALR H2O2 inh
CC[C@@H](C)[C@@H]1CN([C@@H](CN2CCC[C@H]2CN2C(N)=NC[C@H]2CC(C)C)C(C)C)C(=N)N1CCCC1CCCC1 | . | . | . | - | .
Cc1nc(CCN2C(=O)c3ccccc3C2=O)cs1 | - | - | - | - | -
Cc1cc(N)n(-c2nc3ccccc3s2)n1 | - | - | - | - | 98.8
CCCOC(=O)C(=O)NNc1ccccc1 | - | - | - | - | 100
Nc1nc(-c2ccc(-c3ccccc3)cc2)cs1 | - | - | - | - | 99
O=C(O)c1ccc(N/N=C/c2cn(Cc3ccccc3F)c3ccccc23)cc1 | - | - | - | - | 98
O=C(COc1cccc(C(F)(F)F)c1)Nc1cccnc1 | - | - | - | - | -
O=C(CS)Nc1ccc2ccccc2c1 | - | - | - | - | 97
CC(C)(C)OC(=O)C[C@H]1C/C=C\C[C@@H](CC(=O)N[C@@H](CO)Cc2ccccc2)C(=O)N2CCC[C@@H]2COC1=O | . | . | . | - | -
c1ccc(-c2noc(CN3CCN(C(c4ccccc4)c4ccccc4)CC3)n2)cc1 | - | - | - | - | -
C=CCN(C(=O)C1=NN(C2CCS(=O)(=O)C2)C(=O)CC1)c1nc(-c2ccc([N+](=O)[O-])cc2)cs1 (stereo not given) | - | - | - | - | -
Cc1nc2sc(C(c3ccco3)N3CCN(c4ccc(F)cc4)CC3)c(O)n2n1 (stereo not given) | - | - | - | - | 93.7
CC12CC(NC(=O)N1c1cccc(C(=O)NCc3ccccn3)c1)c1ccccc1O2 (stereo not given) | - | - | - | - | -
COc1ccccc1NC(=O)N1CCN(Cc2ccc3c(c2)OCO3)CC1 | - | - | - | - | -
Nc1nc(-c2ccc(C(=O)O)cc2)cs1 | - | - | - | - | -
COC(=O)C(Cc1ccc(O)cc1)NC(=O)c1ccc2c(c1)OCCO2 (stereo not given) | - | - | - | - | -
O=C(Nc1ccc(SC(F)F)cc1)C1CC(=O)N(Cc2ccccc2)C1 (stereo not given) | - | - | - | - | 95
CCCc1[nH]n(-c2ccc([N+](=O)[O-])cc2)c(=O)c1C=NCCN1CCNCC1 | - | 6.8 | - | - | -
CC(=O)C1=C(c2ccccc2)NC(=O)NC1c1ccc(O)c(O)c1 (stereo not given) | - | - | - | - | 99
Cc1cn([C@@H](CCCCNC(=O)OC(C)(C)C)C(=O)NCCCCCCCCCCC(=O)N2CCN(C(=O)OC(C)(C)C)CC2)nn1 | -5.81 | - | . | - | -
O=S(=O)(c1cccc(-c2csc(-c3ccccc3)n2)c1)N1CCOCC1 | - | - | - | - | 98
CC1=C([N+](=O)[O-])C(c2ccc(O)c(O)c2)NC(=O)N1 (stereo not given) | - | - | - | - | 99
CCN1C(c2ccccc2)C(C)C(=O)C(C)C1c1ccccc1 (stereo not given) | - | 8.6 | - | - | -
O=C(/C=C/c1ccc(O)cc1)c1c(O)cc(O)cc1O | - | - | - | - | 98
COc1ccc(N2C(=O)CC(Sc3n[nH]c(-c4cccc(C)c4)n3)C2=O)cc1 (stereo not given) | - | - | - | - | 99
COC(=O)c1sc(NC(=O)COc2cccnc2[N+](=O)[O-])c(C(=O)OC)c1C | . | . | . | - | -
COC(=O)CC1NCCc2cc(OC)c(OC)cc21 (stereo not given) | - | - | - | - | -
Cc1c(OCC(F)(F)F)ccnc1CS(=O)c1nc2ccccc2[nH]1 (stereo not given) | - | - | - | - | 97
N#Cc1c(Cl)cccc1N1CCC(C(N)=O)CC1 | - | - | - | - | -
